We go through 78 molecules from PMC13083723 (Patterns, 2026).

Screen size: about 5,400 compounds; about 190 (3.5%) showed an effect of 50% or more. The sample holds strong results, similar compounds and a random draw of the others, so the mix is not that of the screen.

This test concerns Vero-E6. As to the kind of experiment: primary screen, phospholipidosis by LipidTOX staining; higher = more effect of the substance. Conditions: 10 µM. In a few lines: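 Drug-induced phospholipidosis detected with HCS LipidTOX Red reagent in Vero-E6 cells. Compounds tested at 10 μM, with amiodarone (10 μM) as positive control and DMSO (0.1 v/v %) as vehicle.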
Regarding `Cc1ccc2nc(N)nc(O)c2c1Sc1ccncc1`, the result_ITMP is 3.27%. Next, `O=C(O)c1ccc(/C=C2\SC(=S)N(c3cccc(C(F)(F)F)c3)C2=O)cc1`: 0.16%; `C[C@@H]1CN(Cc2ccc(F)cc2)[C@@H](C)CN1C(=O)c1cc2c(C(=O)C(=O)N(C)C)cn(C)c2cc1Cl`: -5.07%. Turning to `O=C([O-])C1[O][Sb]2[O]C(=O)C([O]2)C(C(=O)[O-])[O][Sb]2[O]C(=O)C1[O]2` (stereo not drawn), the result_ITMP is given as -8.7%. As for `OCCNCCCOc1cccc(Cl)c1Cl`, the result_ITMP worked out at 55.4%.

For the molecule `O=C([O-])c1cc(/N=N/c2ccc(O)c(C(=O)[O-])c2)ccc1O`, the result_ITMP was -2.29%. Next, `COc1cc2ncnc(Nc3ccc(Cl)cc3F)c2cc1OC`: -0.91%; `CC1=C(/C=C/C(C)=C/C=C/C(C)=C/C(=O)O)C(C)(C)CCC1` [R4A_0003961_001 / SPE_K71879491]: 4.7%. For `C[C@H](Nc1ncnc2[nH]cnc12)c1cc2ccc(F)cc2nc1-c1ccccn1` [R4A_0002240_001 / SPE_A58947127] the value was 4.77%. As for `CN(C)CCC=C1c2ccccc2C=Cc2ccccc21`, the result_ITMP came to 71.1%. For `CCN1CCN(C(=O)NC(C(=O)N[C@@H]2C(=O)N3[C@@H]2SC(C)(C)[C@@H]3C(=O)[O-])c2ccccc2)C(=O)C1=O` (stereo partly drawn) the value was -2.05%; for `Cc1c(N(C)CS(=O)(=O)[O-])c(=O)n(-c2ccccc2)n1C`, -4.64%. For `CC[C@]12C=CCN3CC[C@@]4(c5cc([C@@]6(C(=O)OC)C[C@H]7C[C@@H](C(C)(F)F)CN(Cc8c6[nH]c6ccccc86)C7)c(OC)cc5N(C)[C@H]4[C@@](O)(C(=O)OC)[C@@H]1OC(C)=O)[C@@H]32` the value was 49.7%; for `COc1ccc(CCNCC(O)COc2cccc(C)c2)cc1OC` (stereo not drawn), 34.1%; for `CCN(CC)CCNC(=O)COc1ccc(OC)cc1`, -4.1%. Next, `CC(=O)NCC(=O)N1[C@@H]2CC[C@H]1c1ccc(Nc3ncc(C(F)(F)F)c(NC4CCC4)n3)cc12`: 2.85%; `C/C=C1/[C@H]2C=C(C)C[C@]1(N)c1ccc(=O)[nH]c1C2`: -2.16%.

In the case of `CCOC(=O)c1cc2ccc(O)cc2oc1=O`, the result_ITMP was -3.11%. For `CCC(C)CNCC(=O)N1CCc2sccc2C1COc1cccc(C)c1` (stereo not drawn) the value was 57.8%; for `C[CH2][Hg][S]c1ccccc1C(=O)[O-]`, 6.82%.

Regarding `N=C1NCCN1CC(=O)O`, the result_ITMP is 1.96%. Next, `CN(C)CCOC1=Cc2ccccc2Sc2ccc(Cl)cc21`: 13.9%. Next, `CN1CCC(=C2c3ccccc3C=Cc3ccccc32)CC1`: 77.3%; `CCCCOc1c(C(=O)c2c(F)cc(C)cc2F)cnc2[nH]ncc12`: 7.58%; `CC1(C)CCC(C)(C)c2c1cc(C(=O)Nc1cc(F)c(C(=O)O)c(F)c1)c(O)c2Cl`: -2.47%.

Turning to `COc1ccc(C(=O)c2c(C)n(CCN3CCOCC3)c3ccccc23)cc1`, the result_ITMP is 0.58%. As for `Clc1ccc2c(c1)N=C(N1CCNCC1)c1ccccc1N2`, the result_ITMP is reported as 77.7%. As for `c1ccc2c(CCNc3ccc(Nc4ccncc4)cc3)c[nH]c2c1`, the result_ITMP was found to be 74%. `O=C(NCC(=O)N1CC[C@H](N[C@H]2CC[C@@](O)(c3ccc(-c4ncccn4)cn3)CC2)C1)c1cccc(C(F)(F)F)c1`: the result_ITMP is given as -0.29%. Turning to `CNC(=O)c1nn(C)c2c1C(C)(C)Cc1cnc(Nc3ccc(N4CCN(C)CC4)cc3)nc1-2`, the result_ITMP worked out at 54.6%. Next, `c1ccc([C@@H]2C[C@H]2NC2CCNCC2)cc1`: 27.9%; `CN1CCN(C2=Cc3ccccc3Oc3ccc(Cl)cc32)CC1`: 61.3%.

In the case of `CCN(CC)CCOc1ccc(Cc2ccccc2)cc1`, the result_ITMP is recorded as 30.2%. For `C[C@]12CCC(=O)C=C1C=CC1C2CC[C@@]2(C)C1CC[C@@]2(O)CCC(=O)[O-]` (stereo partly drawn), the result_ITMP is recorded as -3.36%. For `O=C(O)C[CH2][Ge](=[O])[O][Ge](=[O])[CH2]CC(=O)O` the value was -3.6%. Turning to `CCCCCCCCCC(=O)OCCN1CCN(CCCN2c3ccccc3Sc3ccc(C(F)(F)F)cc32)CC1`, the result_ITMP is on record as 5.56%. For `C[N+]1(C)[C@@H]2C[C@@H](OC(=O)C(O)(c3cccs3)c3cccs3)C[C@H]1[C@@H]1O[C@@H]12` the value was -2.59%. For `C[C@]12CC[C@H](O)C[C@H]1CC[C@@H]1[C@@H]2CC[C@]2(C)[C@@H](c3ccc(=O)oc3)C[C@H]3O[C@]132` the value was -2.23%; for `CC1(C)S[C@@H]2C(N3C(=O)[C@@H](c4ccccc4)NC3(C)C)C(=O)N2[C@H]1C(=O)[O-]` (stereo partly drawn), -1.52%. For `COc1cc2c(NC3CCN(C(C)C)CC3)nc(C3CCCCC3)nc2cc1OCCCN1CCCC1` the value was 60.7%.

For the molecule `CC1(C)C[C@@H]1C(=O)N/C(=C\CCCCSC[C@H](N)C(=O)[O-])C(=O)O`, the result_ITMP was -1.62%. Next, `O=C(Nc1ccc(F)cc1)N1CCc2ccccc2C1c1ccc(C(F)(F)F)cc1` (stereo not drawn): -0.7%; `N=C(N)Nc1ccc2[nH]c3c(c2c1)C[C@@]1(O)C2Cc4ccc(O)c5c4[C@@]1(CCN2CC1CC1)[C@H]3O5`: -0.46%. In the case of `O=C(O)c1ccc2[nH]cc(CCCCN3CC=C(c4ccccc4)CC3)c2c1`, the result_ITMP came out at -12.5%. Next, `CN1CCCCC1CCN1c2ccccc2Sc2ccc(S(C)=O)cc21` (stereo not drawn): -0.95%; `CN(C)CC/C=C1\c2ccccc2CSc2ccccc21`: 43.7%; `CC(C)COCC(CN(Cc1ccccc1)c1ccccc1)N1CCCC1` (stereo not drawn): 66.8%.

For the molecule `N#CN/C(=N\c1ccncc1)NCCCCCCOc1ccc(Cl)cc1`, the result_ITMP is reported as 0.38%. For `C/C(=N\NC(=S)NNC(=S)Nc1ccccc1Cl)c1ccccn1` the value was -0.18%.

For the molecule `COc1cc(N2CCC(N3CCN(C)CC3)CC2)ccc1Nc1ncnc(Nc2ccccc2S(=O)(=O)C(C)C)n1`, the result_ITMP is on record as 44.8%. Next, `C[C@@]1(CO)[C@H](O)CC[C@@]2(C)[C@H]1CC[C@H]1C[C@@H]3C[C@@]12CC[C@]3(O)CO`: 0.12%. Next, `c1ccc(C2CN3CCSC3=N2)cc1` (stereo not drawn) [R4A_0001404_001 / SPE_K73107279]: -7.98%; `Cc1ccc(OC[C@@H](O)[C@H](C)NC(C)C)c2c1CCC2` (racemic): 10.4%; `COc1cc(N2CCC(N)CC2)ccc1Nc1ncc(Cl)c(-c2c[nH]c3ccccc23)n1`: 15.8%.

`CC1(C)S[C@@H]2[C@H](NC(=O)COc3ccccc3)C(=O)N2[C@H]1C(=O)[O-]`: the result_ITMP is listed as -2.47%. Next, `CC(=O)NCCCS(=O)(=O)[O-]`: 7.64%. For `Clc1ccc(C2(c3ccc(-c4cn[nH]c4)cc3)CCNCC2)cc1` the value was 96.9%; for `CN(C)CCCN1c2ccccc2CCc2ccc(Cl)cc21`, 47.3%.

With `COCc1nc2c(=O)n(C)c(=O)n(CC(C)C)c2[nH]1`, the result_ITMP is on record as -0.95%. Next, `c1ccc(CNc2nc(NCc3ccccc3)c3ccccc3n2)cc1`: 58.9%. For `C[C@@]12C(=O)OC(=O)[C@]1(C)[C@H]1CC[C@@H]2O1` the value was 7.41%; for `O=C([O-])Cc1ccccc1Nc1c(Cl)cccc1Cl`, -2.2%; for `COc1cc(C)c2c(Oc3cccc(C(F)(F)F)c3)c(OC)cc(NC(C)CCCN)c2n1` (stereo not drawn), 51.6%. For `C[C@@H]1CC2C3CCC4=CC(=O)C=C[C@]4(C)[C@@]3(F)[C@@H](O)C[C@]2(C)[C@@]1(O)C(=O)COP(=O)([O-])[O-]` (stereo partly drawn) the value was -3.97%; for `CCOC(=O)c1ccc(-n2cc(Cc3cnc(OCC)nc3)c(=O)nc2SCc2ccc(F)cc2)cc1`, -1.15%.

Consider `CC[C@]1(O)C[C@H]2C[N@](CCc3c([nH]c4ccccc34)[C@@](C(=O)OC)(c3cc4c(cc3OC)N(C)[C@H]3[C@@](O)(C(N)=O)[C@H](O)[C@]5(CC)C=CCN6CC[C@]43[C@@H]65)C2)C1`, for which the result_ITMP turned out to be 9.74%. Next, `CCOC(=O)Nc1ccc2c(c1)N(C(=O)CCN(CC)CC)c1ccccc1S2`: 12%. For `CCN(CCO)CCCC(C)Nc1ccnc2cc(Cl)ccc12` (stereo not drawn) the value was 1.54%. Next, `O=C([O-])C(Cl)Cl`: -4.51%.

In the case of `CN1CCN(CCCN2c3ccccc3Sc3ccc(S(=O)(=O)N(C)C)cc32)CC1`, the result_ITMP is recorded as 50.3%. Next, `O=C([O-])C(O)C(O)C(O)C(O)CO` (stereo not drawn): -6.08%; `CCN(CC)C(C)C(=O)c1ccccc1` (stereo not drawn): -5.15%; `CC(=O)c1ccc2c(c1)N(CCCN(C)C)c1ccccc1S2`: 42.6%. Regarding `CN/C(=N\C#N)NCCSCc1csc(N=C(N)N)n1`, the result_ITMP is 2.7%. Next, `COc1cc(CCc2cc(NC(=O)c3ccc(N4C[C@@H](C)N[C@@H](C)C4)cc3)n[nH]2)cc(OC)c1`: 30.8%; `O=C(NC(Cc1c[nH]c2ccccc12)C(=O)[O-])c1ccc(Cl)cc1` (stereo not drawn): -0.44%. For `c1ccc(Cn2c(-c3ccc(OC[C@H](C4CCNCC4)n4c(-c5ccccc5)nc5ccccc54)cc3)nc3ccccc32)cc1` the value was 13.3%. For `CC1(C)S[C@@H]2[C@H](NC(=O)C(C(=O)[O-])c3ccccc3)C(=O)N2[C@H]1C(=O)[O-]` (stereo partly drawn) the value was -1.48%.
